# Laboratory results from PubChem BioAssay (EPA / NIEHS).
# Records with an inconclusive call do not appear. Active and inactive are the calls of the source. How the source made its calls: active means hit-call score of the fitted dose curve at least 0.9, where 1 is the maximum; inconclusive means response in the unintended direction; inactive means score below 0.9.
# Tests used:
# [1] = target: Cytochrome P450 2C19 (Homo sapiens) (UniProt P33261); test: NVS_ADME_hCYP2C19: NovaScreen (NVS) CYP450-related Enzyme Activity (ADME) Assay for human CYP2C19 (AID 2283113);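 further: potency for inhibition seen as loss of fluorescent signal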
# Outline: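 Recombinant insect-cell-expressed enzyme, fluorescent substrate, 1 h after chemical addition, fluorescence intensity. Baseline = acetonitrile vehicle; activity scored as signal loss. Primary HTS single concentration 10 uM, duplicate; actives retested in concentration series.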
# [2] = target: human Phosphodiesterase 10 (PDE10), PDE10A (gene 10846) (UniProt Q9Y233); test: NVS_ENZ_hPDE10: NovaScreen (NVS) Enzymatic Assay for human Phosphodiesterase 10 (PDE10) (AID 2283195)
# human Phosphodiesterase 10 (PDE10), PDE10A (gene 10846), sequence (Q9Y233 whole entry, looked up): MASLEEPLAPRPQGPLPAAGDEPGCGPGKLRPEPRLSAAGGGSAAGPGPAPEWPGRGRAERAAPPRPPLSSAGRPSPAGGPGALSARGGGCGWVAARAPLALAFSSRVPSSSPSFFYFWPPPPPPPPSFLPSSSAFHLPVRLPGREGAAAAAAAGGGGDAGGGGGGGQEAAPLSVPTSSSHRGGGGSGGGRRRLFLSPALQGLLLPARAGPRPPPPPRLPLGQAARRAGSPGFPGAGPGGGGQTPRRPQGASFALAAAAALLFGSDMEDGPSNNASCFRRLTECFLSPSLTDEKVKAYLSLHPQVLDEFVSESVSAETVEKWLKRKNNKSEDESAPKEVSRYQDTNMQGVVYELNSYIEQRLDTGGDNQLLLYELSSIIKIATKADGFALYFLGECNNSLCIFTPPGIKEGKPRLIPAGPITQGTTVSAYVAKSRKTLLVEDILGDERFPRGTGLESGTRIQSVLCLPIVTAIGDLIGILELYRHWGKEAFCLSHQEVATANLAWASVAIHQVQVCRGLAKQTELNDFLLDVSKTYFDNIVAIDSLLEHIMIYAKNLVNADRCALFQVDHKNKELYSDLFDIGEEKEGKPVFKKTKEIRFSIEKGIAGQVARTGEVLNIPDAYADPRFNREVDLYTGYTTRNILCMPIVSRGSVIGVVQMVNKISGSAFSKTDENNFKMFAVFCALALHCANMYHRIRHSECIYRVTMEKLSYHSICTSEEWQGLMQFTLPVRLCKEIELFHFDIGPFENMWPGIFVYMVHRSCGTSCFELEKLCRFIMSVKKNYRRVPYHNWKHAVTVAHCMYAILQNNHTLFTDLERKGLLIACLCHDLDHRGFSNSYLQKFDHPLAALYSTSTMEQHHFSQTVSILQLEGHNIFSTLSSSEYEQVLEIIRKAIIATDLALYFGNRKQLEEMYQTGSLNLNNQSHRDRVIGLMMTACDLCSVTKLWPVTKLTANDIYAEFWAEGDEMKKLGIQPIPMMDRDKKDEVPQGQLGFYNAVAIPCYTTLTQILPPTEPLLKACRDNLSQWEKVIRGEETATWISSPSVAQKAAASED
# Outline: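 Biochemical single-readout PDE10A assay, cell-free, extracted protein. Compounds first screened at 25 uM in duplicate, hits then titrated to 50 uM max. Activity measured after 1 h; loss-of-signal fitted against DMSO negative control.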
# [3] = target: human Neurokinin, NK2 Receptor, TACR2 (gene 6865) (UniProt P21452); test: NVS_GPCR_hNK2: NovaScreen (NVS) G Protein-Coupled Receptor Assay for human Neurokinin, NK2 Receptor (AID 2283278);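 further: actives reduce bound radioligand signal relative to DMSO baseline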
# human Neurokinin, NK2 Receptor, TACR2 (gene 6865), sequence (P21452 whole entry, looked up): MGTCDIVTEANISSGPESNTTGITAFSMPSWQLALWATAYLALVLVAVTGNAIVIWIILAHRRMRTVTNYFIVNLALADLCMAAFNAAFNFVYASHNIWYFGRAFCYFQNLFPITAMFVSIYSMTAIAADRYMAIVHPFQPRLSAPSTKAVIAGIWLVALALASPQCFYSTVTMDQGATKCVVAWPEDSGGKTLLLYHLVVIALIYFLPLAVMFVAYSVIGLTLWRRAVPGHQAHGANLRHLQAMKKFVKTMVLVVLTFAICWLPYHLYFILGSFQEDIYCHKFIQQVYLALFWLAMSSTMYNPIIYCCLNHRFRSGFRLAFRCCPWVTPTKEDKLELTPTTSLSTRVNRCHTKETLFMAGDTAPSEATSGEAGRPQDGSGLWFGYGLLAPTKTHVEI
# Outline: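 Test chemicals displace a radioligand from receptor prepared from CHO cells in a cell-free format, read after 4 hours by scintillation counting on filters. Screening starts at 25 uM in duplicate, and active chemicals then go to concentration series.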
# [4] = target: human Matrix Metalloproteinase-9 (MMP9), MMP9 (gene 4318) (UniProt P14780); test: NVS_ENZ_hMMP9: NovaScreen (NVS) Enzymatic Assay for human Matrix Metalloproteinase-9 (MMP9) (AID 2283190);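 further: cell-free recombinant MMP9 protease activity read by fluorescent substrate signal; active means inhibition seen as loss of fluorescence signal versus DMSO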
# human Matrix Metalloproteinase-9 (MMP9), MMP9 (gene 4318), sequence (P14780 whole entry, looked up): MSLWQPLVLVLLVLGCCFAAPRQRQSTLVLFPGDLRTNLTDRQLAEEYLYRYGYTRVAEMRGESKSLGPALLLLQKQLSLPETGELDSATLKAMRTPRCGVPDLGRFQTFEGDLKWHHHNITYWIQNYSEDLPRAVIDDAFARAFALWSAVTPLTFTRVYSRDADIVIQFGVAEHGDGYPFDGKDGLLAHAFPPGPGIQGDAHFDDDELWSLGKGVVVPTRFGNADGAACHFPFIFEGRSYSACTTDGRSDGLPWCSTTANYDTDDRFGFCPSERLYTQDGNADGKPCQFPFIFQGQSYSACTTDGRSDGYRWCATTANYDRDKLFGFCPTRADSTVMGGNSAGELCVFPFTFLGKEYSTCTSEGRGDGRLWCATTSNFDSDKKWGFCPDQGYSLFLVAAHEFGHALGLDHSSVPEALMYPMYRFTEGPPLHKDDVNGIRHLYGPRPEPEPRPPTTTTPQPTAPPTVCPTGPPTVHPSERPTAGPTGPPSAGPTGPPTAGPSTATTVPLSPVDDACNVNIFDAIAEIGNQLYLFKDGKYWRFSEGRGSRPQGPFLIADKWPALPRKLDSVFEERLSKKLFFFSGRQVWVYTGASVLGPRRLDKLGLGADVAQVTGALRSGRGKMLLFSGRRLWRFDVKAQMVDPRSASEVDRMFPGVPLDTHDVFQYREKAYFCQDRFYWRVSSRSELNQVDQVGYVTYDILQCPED
# Outline: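 Screening concentration 25 uM, duplicate wells, then dose series for confirmation. Cell-free enzymatic reaction measured by fluorescence intensity 1 h post-dosing; decreased signal versus DMSO taken as activity.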
# [5] = target: human Caspase 5 (CASP5), CASP5 (gene 838) (UniProt P51878); test: NVS_ENZ_hCASP5: NovaScreen (NVS) Enzymatic Assay for human Caspase 5 (CASP5) (AID 2283137)
# human Caspase 5 (CASP5), CASP5 (gene 838), sequence (P51878 whole entry, looked up): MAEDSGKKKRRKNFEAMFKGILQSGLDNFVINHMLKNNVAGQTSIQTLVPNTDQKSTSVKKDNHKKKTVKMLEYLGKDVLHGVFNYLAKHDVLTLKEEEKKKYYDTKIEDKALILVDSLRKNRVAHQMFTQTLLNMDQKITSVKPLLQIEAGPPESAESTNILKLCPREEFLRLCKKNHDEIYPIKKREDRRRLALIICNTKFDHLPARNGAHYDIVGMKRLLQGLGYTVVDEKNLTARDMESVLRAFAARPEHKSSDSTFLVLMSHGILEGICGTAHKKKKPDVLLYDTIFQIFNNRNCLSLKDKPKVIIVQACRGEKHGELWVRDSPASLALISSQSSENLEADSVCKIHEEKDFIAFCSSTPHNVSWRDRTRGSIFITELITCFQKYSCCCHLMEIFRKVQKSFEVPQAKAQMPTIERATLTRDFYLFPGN
# Outline: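 Loss of fluorescent signal versus DMSO scored for E. coli-derived human CASP5 cleaving a fluorescent substrate, 2 h post-dosing; compounds first tested at 25 uM in duplicate, hits rerun in concentration series with 50 uM top concentration.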
# [6] = target: human Phosphoinositide 3-kinase alpha (PI3Ka), PIK3CA (gene 5290) (UniProt P42336); test: NVS_ENZ_hPI3Ka: NovaScreen (NVS) Enzymatic Assay for human Phosphoinositide 3-kinase alpha (PI3Ka) (AID 2283196)
# Outline: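 Duplicate single-point screen (25 uM), then singleton dose-response (max 50 uM) for compounds meeting the threshold. Cell-free kinase reaction, 1 h; fluorescent mobility-shift readout.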
# [7] = target: rat Adrenergic Receptor, Alpha 2 (Adra2), Non-selective Binding, Adra2a (gene 25083) (UniProt P22909); test: NVS_GPCR_rAdra2_NonSelective: NovaScreen (NVS) G Protein-Coupled Receptor Assay for rat Adrenergic Receptor, Alpha 2 (Adra2), Non-selective Binding (AID 2283299)
# Outline: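 Filter-based scintillation counting of radioligand binding to rat cortical membrane receptors, measured 1.25 hours post-dosing; loss of signal versus DMSO indicates displacement. Initial single-concentration duplicate at 25 uM, then concentration series.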
# [8] = target: human Opioid Receptor Mu (Opiate Mu), OPRM1 (gene 4988) (UniProt P35372); test: NVS_GPCR_hOpiate_mu: NovaScreen (NVS) G Protein-Coupled Receptor Assay for human Opioid Receptor Mu (Opiate Mu) (AID 2283290);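 further: hits lower bound tracer signal versus DMSO meaning displacement of the ligand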
# Outline: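 Here, radioligand binding to CHO-extracted receptor was measured after 2.5 h using filter-based scintillation detection. Initial single-concentration screening used 25 uM in duplicate with plate controls; confirmed actives went to concentration-response testing.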
# [9] = target: human Thromboxane A2 Receptor (TXA2), TBXA2R (gene 6915) (UniProt P21731); test: NVS_GPCR_hTXA2: NovaScreen (NVS) G Protein-Coupled Receptor Assay for human Thromboxane A2 Receptor (TXA2) (AID 2283282);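 further: actives reduce bound radioligand signal relative to DMSO baseline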
# human Thromboxane A2 Receptor (TXA2), TBXA2R (gene 6915), sequence (P21731 whole entry, looked up): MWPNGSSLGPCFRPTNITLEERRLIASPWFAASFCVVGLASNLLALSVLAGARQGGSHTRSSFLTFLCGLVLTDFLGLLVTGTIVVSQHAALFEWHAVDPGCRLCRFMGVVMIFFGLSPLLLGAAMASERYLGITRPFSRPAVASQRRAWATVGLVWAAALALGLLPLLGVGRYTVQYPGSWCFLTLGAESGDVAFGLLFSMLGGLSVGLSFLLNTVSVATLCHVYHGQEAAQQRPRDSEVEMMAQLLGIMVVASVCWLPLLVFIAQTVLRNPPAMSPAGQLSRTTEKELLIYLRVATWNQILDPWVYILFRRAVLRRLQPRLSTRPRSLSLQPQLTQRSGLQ
# Outline: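 Filter scintillation counting of bound radioligand, human platelet protein, 1 h exposure. Single-concentration duplicates (25 uM) first, concentration-response follow-up for actives. Binding loss scored against DMSO baseline.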
# [10] = target: human Beta-secretase (BACE), BACE1 (gene 23621) (UniProt P56817); test: NVS_ENZ_hBACE: NovaScreen (NVS) Enzymatic Assay for human Beta-secretase (BACE) (AID 2283140);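 further: hits are inhibitors that reduce fluorescent substrate signal versus DMSO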
# human Beta-secretase (BACE), BACE1 (gene 23621), sequence (P56817 whole entry, looked up): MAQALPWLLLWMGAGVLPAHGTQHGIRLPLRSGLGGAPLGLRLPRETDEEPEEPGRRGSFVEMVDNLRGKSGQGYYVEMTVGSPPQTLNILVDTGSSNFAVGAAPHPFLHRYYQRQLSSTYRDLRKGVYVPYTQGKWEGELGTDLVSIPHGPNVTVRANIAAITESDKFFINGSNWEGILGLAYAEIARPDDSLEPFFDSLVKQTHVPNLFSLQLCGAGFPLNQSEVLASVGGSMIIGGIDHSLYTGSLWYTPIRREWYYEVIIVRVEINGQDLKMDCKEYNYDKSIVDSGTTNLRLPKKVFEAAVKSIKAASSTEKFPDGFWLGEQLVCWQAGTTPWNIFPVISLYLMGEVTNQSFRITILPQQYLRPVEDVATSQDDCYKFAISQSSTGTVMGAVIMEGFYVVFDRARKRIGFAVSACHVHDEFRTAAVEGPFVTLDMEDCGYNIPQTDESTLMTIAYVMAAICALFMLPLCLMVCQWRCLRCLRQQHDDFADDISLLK
# Outline: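 Enzyme from SF9 cells was incubated 1 hour with compound and fluorogenic substrate, activity read by fluorescence. Single-concentration duplicates at 25 uM preceded concentration-response follow-up; fitting relative to DMSO baseline.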
# [11] = target: human Ephrin type-A Receptor 1 (EphA1), EPHA1 (gene 2041) (UniProt P21709); test: NVS_ENZ_hEphA1: NovaScreen (NVS) Enzymatic Assay for human Ephrin type-A Receptor 1 (EphA1) (AID 2283158);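 further: activity is signal loss versus DMSO meaning EphA1 kinase inhibition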
# human Ephrin type-A Receptor 1 (EphA1), EPHA1 (gene 2041), sequence (P21709 whole entry, looked up): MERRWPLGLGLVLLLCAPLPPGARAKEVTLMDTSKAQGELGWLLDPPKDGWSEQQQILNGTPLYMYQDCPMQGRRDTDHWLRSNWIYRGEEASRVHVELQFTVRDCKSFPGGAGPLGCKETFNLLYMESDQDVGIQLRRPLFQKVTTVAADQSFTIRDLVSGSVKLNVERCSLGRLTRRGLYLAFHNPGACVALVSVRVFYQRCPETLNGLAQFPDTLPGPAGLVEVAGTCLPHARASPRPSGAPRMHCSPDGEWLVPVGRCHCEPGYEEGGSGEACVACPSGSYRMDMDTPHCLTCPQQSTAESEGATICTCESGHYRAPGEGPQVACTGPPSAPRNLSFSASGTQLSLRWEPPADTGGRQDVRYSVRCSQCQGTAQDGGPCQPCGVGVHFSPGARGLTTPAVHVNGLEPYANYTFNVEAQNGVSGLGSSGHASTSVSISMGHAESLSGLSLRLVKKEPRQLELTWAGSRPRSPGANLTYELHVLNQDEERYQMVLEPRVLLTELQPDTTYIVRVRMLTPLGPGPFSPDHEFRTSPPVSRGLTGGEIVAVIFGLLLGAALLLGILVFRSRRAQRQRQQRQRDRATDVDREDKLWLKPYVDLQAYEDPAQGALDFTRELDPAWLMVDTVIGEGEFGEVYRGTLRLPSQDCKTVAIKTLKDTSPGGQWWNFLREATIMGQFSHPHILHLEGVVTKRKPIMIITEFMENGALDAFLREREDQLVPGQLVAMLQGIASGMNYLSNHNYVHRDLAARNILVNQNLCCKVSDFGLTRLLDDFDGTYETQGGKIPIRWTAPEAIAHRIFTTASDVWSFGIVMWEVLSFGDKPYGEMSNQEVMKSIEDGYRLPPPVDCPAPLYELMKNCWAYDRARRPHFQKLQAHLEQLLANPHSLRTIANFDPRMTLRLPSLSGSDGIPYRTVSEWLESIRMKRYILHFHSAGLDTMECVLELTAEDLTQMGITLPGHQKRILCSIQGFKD
# Outline: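 Recombinant kinase, fluorescent substrate, mobility-shift separation, fluorescence read at 1 h. Single-point duplicates at 25 uM; hits (e.g., ≥30% inhibition) run singleton concentration-response, max 50 uM. DMSO = negative control/baseline.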
# [12] = target: human Adenosine A1 Receptor (AdoRA1), ADORA1 (gene 134) (UniProt P30542); test: NVS_GPCR_hAdoRA1: NovaScreen (NVS) G Protein-Coupled Receptor Assay for human Adenosine A1 Receptor (AdoRA1) (AID 2283254)
# Outline: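 Each chemical is first tested twice at 25 uM, actives later in dilution series, against a radioligand bound to human cortex membranes; after 1 h, filter-retained counts are compared with DMSO controls, lower signal indicating displacement.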
# [13] = target: Muscarinic acetylcholine receptor M2 (Homo sapiens) (UniProt P08172); test: NVS_GPCR_hM2: NovaScreen (NVS) G Protein-Coupled Receptor Assay for human Muscarinic, M2 Receptor (AID 2283273)
# Muscarinic acetylcholine receptor M2 (Homo sapiens), sequence (P08172 whole entry, looked up): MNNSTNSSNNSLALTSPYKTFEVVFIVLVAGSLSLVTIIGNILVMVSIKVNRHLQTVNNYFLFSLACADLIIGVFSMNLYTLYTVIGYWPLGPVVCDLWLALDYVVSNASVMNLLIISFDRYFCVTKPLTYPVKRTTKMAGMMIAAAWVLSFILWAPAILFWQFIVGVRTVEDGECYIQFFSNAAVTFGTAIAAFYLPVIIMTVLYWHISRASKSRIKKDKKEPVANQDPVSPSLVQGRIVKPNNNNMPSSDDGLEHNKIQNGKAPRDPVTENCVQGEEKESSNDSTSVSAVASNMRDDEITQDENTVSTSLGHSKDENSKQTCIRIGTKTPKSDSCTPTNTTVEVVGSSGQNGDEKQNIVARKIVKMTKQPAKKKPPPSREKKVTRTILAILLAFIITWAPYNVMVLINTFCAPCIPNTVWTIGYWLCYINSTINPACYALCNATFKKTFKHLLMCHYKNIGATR
# Outline: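 Filter-based radiodetection read bound radioligand 1 h after dosing CHO-derived membrane protein. Single-concentration duplicates (25 uM) first, then concentration-response for actives; signal loss versus DMSO scored.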
# [14] = target: D(1A) dopamine receptor (Homo sapiens) (UniProt P21728); test: NVS_GPCR_hDRD1: NovaScreen (NVS) G Protein-Coupled Receptor Assay for human Dopamine Receptor D1 (DRD1) (AID 2283269)
# Outline: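 Extracted HEK293 DRD1 is incubated 1 h with compound and a tritiated or iodinated radioligand, then filtered and counted. Screening runs 25 uM in duplicate with on-plate positive and negative controls.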
# [15] = target: Sodium channel protein type 1 subunit alpha (Rattus norvegicus) (UniProt P04774); test: NVS_IC_rNaCh_site2: NovaScreen (NVS) Ion Channel Assay for rat Sodium Channel, Site 2 (NaCh) (AID 2283322);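 further: hit means loss of radioligand binding signal relative to DMSO so AC50 marks displacement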
# Outline: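 Initial duplicate single-point testing at 25 uM, followed by concentration-response runs for actives. Binding of radioligand to rat forebrain membranes quantified after 1 h via filter-based radiodetection.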
# [16] = target: rat Thyrotropin Releasing Hormone Receptor (TRH), Trhr (gene 25570) (UniProt Q01717); test: NVS_GPCR_rTRH: NovaScreen (NVS) G Protein-Coupled Receptor Assay for rat Thyrotropin Releasing Hormone Receptor (TRH) (AID 2283329);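 further: hit means lower bound tracer signal versus DMSO baseline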
# Outline: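 Test compounds are screened at 25 uM in duplicate against radioligand binding in rat forebrain membranes, with active pairs followed up over a concentration range. Detection uses filter-based radiodetection after a 4 h exposure.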
smiles,measurement,setting,value
CC(=O)Nc1ccc(N=Nc2cc(C)ccc2O)cc1,AC50,[1],0.00307 µM (active)
same,outcome,[2],inactive
Nc1ccc([N+](=O)[O-])cc1O,outcome,[3],inactive
CCCCCC=O,AC50,[4],1.86 µM (active)
Oc1ccc(Nc2ccccc2)cc1,AC50,[1],2.86 µM (active)
same,AC50,[5],8.26 µM (active)
same,AC50,[4],9.97 µM (active)
same,outcome,[6],inactive
same,outcome,[3],inactive
same,outcome,[7],inactive
CC(C)=CCCC(C)CCOC(=O)C(C)C (centres undefined),outcome,[2],inactive
Cc1cc(C)cc(O)c1,outcome,[8],inactive
C1COCCN1,AC50,[9],6.07 µM (active)
CCN(CC)c1ccc2c(C)cc(=O)oc2c1,AC50,[10],36.4 µM (active)
same,outcome,[11],inactive
same,outcome,[2],inactive
same,outcome,[12],inactive
same,AC50,[13],10.3 µM (active)
same,AC50,[9],3.01 µM (active)
CCCCOCCOCCOC(=O)CCCCC(=O)OCCOCCOCCCC,AC50,[1],5 µM (active)
Nc1ccc(Oc2cccc(Oc3ccc(N)cc3)c2)cc1,outcome,[14],inactive
same,outcome,[9],inactive
same,AC50,[15],12.1 µM (active)
CCCCCCOC(=O)c1ccccc1,outcome,[16],inactive
